Potency and outcome data for 40 molecules are collected here from PubChem BioAssay (NCATS).

Structures are written as SMILES. Results filed as inconclusive are left out. Where a call stands in place of a potency, no number is given. The source made the active and inactive calls. Calls come from the whole dose curve; as a rule, active = well fitted inhibition curve with a large enough effect; inconclusive = small, poorly fitted or top-dose-only effect; inactive = flat fitted curve, though single readings scatter.

This assay concerns CRL-7250. The experiment in a line: qHTS assay to identify novel small-molecules to repurpose for Merkel cell carcinoma treatment (AID 1296009). Note: nearly all actives have a fitted effect of over 60% in size. The conditions noted are these: MCC and control cell lines, CellTiter-Glo viability, 72 h; series mostly up to 92 µM. Summed up:
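Luminescence from CellTiter-Glo, read 10 min after addition at room temperature, reported viability following a 72 hr, 37 degree celsius treatment with NPC or MIPE compounds in titration; values normalized to plate controls.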
A general note: In qHTS, concentration-response curves come from the screen itself.
As for `CC1CCC2(C)CCC3(C)C(=CCC4C5(C)CCC(O)C(C)(C(=O)O)C5CCC43C)C2C1C` (stereo not given), the Potency result is “inactive”.

In the case of `CC1CCC2(NC1)OC1C(=O)C3C4CCC5CC(O[C@@H]6O[C@H](CO)[C@@H](O)[C@H](O)[C@H]6O[C@@H]6O[C@@H](C)[C@H](O)[C@@H](O)[C@H]6O)CCC5(C)C4CCC3(C)C1C2C` (stereo not given in full), the Potency result was “inactive”.

Turning to `CC(O)(CC(=O)O)CC(=O)OCc1ccc(O[C@@H]2O[C@H](CO)[C@@H](O)[C@H](O)[C@H]2O)cc1` (stereo not given in full), the Potency entry was “inactive”.

Turning to `COc1ccc(C2Oc3c(OC)cc(CCCO)cc3C2COC2OC(CO)C(O)C(O)C2O)cc1OC` (stereo not given), the Potency result was “inactive”.

With `CC(/C=C/[C@]1(O)[C@@]2(C)CO[C@@]1(C)C[C@@H](O)C2)=C\C(=O)O[C@@H]1O[C@H](CO)[C@@H](O)[C@H](O)[C@H]1O`, the Potency entry was “inactive”.

Take `CC1=C2C(=O)C=C(CO)C2C2OC(=O)C(CS(=O)(=O)O)C2C(OC(=O)Cc2ccc(O)cc2)C1` (stereo not given): the Potency entry was “inactive”.

Consider `C=C1CC/C=C(/CO)C(=O)C[C@@H]2[C@@H]1C[C@@]2(C)COC(C)=O`, for which the Potency entry is “inactive”.

For the molecule `C[C@@H]1CC[C@]2(C)C(C[C@@H](O)[C@H](O)[C@]23CO3)[C@@]1(C)CCc1ccoc1` (stereo not given in full), the Potency result is “inactive”.

On to `O=C(O)CC1(O)C(=O)Nc2ccccc21` (stereo not given), for which the Potency result is “inactive”.

As for `CC(=O)OC1C(C)C2C(OC3OC(CO)C(O)C(O)C3O)OC=C(C(=O)O)C2C1OC(=O)c1ccccc1` (stereo not given), the Potency entry is “inactive”.

Regarding `C[C@H]1[C@H](C)CC[C@]2(C(=O)O)CC[C@]3(C)C(=CCC4[C@@]5(C)C[C@@H](O)[C@H](O)C(C)(C)C5CC[C@]43C)[C@H]12` (stereo not given in full), the Potency result is “inactive”.

Consider `O=C(Nc1ccccc1)N1CCN(Cc2ccc3ccccc3n2)CC1`, for which the Potency entry is “inactive”.

With `CC(C)(O)C1CCC2(C)C3C(O)C4C(C13)C42CO` (stereo not given), the Potency entry was “inactive”.

For `Cc1occc(=O)c1O[C@@H]1O[C@H](CO[C@@H]2OC[C@](O)(CO)[C@H]2O)[C@@H](O)[C@H](O)[C@H]1O`, the Potency entry is “inactive”.

Turning to `COC(=O)/C=C/C=C/C(=O)OC1C=C2COC(=O)C2(O)C2(C)CCCC(C)(C)C12` (stereo not given), the Potency entry is “inactive”.

`C[C@@H]1CC[C@]2(C(=O)O[C@@H]3O[C@H](CO)[C@@H](O)[C@H](O)[C@H]3O)CC[C@]3(C)C(=CCC4[C@@]5(C)C[C@@H](O)[C@H](O)C(C)(C)C5CC[C@]43C)C2[C@]1(C)O` (stereo not given in full): the Potency entry was “inactive”.

Consider `CCc1nn(CCO)c(CC)c1Oc1cc(C#N)cc(C#N)c1`, for which the Potency entry is “inactive”.

Regarding `Cc1cccc(NC(=O)CN2CCC(c3ccccn3)CC2)c1`, the Potency result is “inactive”.

In the case of `Cc1ccc(-c2ccc3c(ccc4sc5c(c43)NC[C@@H](C)NC5=O)n2)cn1`, the Potency entry was “inactive”.

Turning to `CC(C)C1NC(=O)C(CC2(O)c3ccccc3N3C(=O)C(Cc4ccccc4)NC32)NC1=O` (stereo not given), the Potency result is “inactive”.

In the case of `C[C@H](NCc1ccc(OCc2ccccc2F)cc1)C(N)=O`, the Potency entry is “inactive”.

Regarding `CC1(C)C[C@H](O)C[C@@]2(C)[C@H]1[C@H](O)C=C1COC(=O)[C@@]12O`, the Potency result is “inactive”.

Regarding `CC(C)S(=O)(=O)NC[C@H](C)c1ccc(NC(=O)c2cc(F)cc(F)c2)cc1`, the Potency entry was “inactive”.

In the case of `CC1C(=O)OCC2=CCN3CCC(OC(=O)C(C)(O)C1(C)O)C23` (stereo not given), the Potency entry was “inactive”.

Regarding `COc1cc2c(c(O)c1OC/C=C(\C)CC/C=C(/C)CCC=C(C)C)CN(C(CCC(=O)O)C(=O)O)C2=O` (stereo not given), the Potency result is “inactive”.

As for `CC1(C)CC[C@]2(C(=O)O[C@@H]3O[C@H](CO[C@@H]4O[C@H](CO)[C@@H](O)[C@H](O)[C@H]4O[C@@H]4O[C@H](CO)[C@@H](O)[C@H](O)[C@H]4O)[C@@H](O)[C@H](O[C@@H]4O[C@H](CO)[C@@H](O)[C@H](O)[C@H]4O)[C@H]3O)CC[C@]3(C)C(=CCC4[C@@]5(C)CC[C@@H](O)[C@@](C)(C(=O)O[C@@H]6O[C@H](CO)[C@@H](O)[C@H](O)[C@H]6O)C5CC[C@]43C)[C@@H]2C1` (stereo not given in full), the outcome was “inactive [at 9.27 µM]”.

Regarding `O=C1NC(Cc2ccccc2)C(=O)N2CCCC12` (stereo not given), the Potency entry was “inactive”.

As to `NC(=O)c1cccc2[nH]c(-c3ccc(C4CCCN4)cc3F)nc12` (stereo not given), the Potency entry is “inactive”.

For `CN1C(=O)c2ccccc2-n2c(nc3ccccc3c2=O)/C1=C/c1ccccc1`, the Potency result is “inactive”.

As for `CC1=C(C)C(=O)OC(C(C)C2CCC3C4C5OC5C5(O)CC(OC6OC(CO)C(OC7OC(C)C(O)C(O)C7O)C(O)C6O)CC(O)C5(C)C4CCC23C)C1` (stereo not given), the Potency entry was “inactive”.

As for `C=CC(C)(O)CC/C=C(/C)C(=O)OC1C(OC2OCC(OC3OC(CO)C(O)C(O)C3O)C(OC3OCC(O)C(OC4OC(C)C(O)C(O)C4O)C3O)C2O)COC(OC(=O)C23CCC(C)(C)CC2C2=CCC4C5(C)CCC(OC6OC(CO)C(OC7OC(CO)C(O)C(OC8OCC(O)C(O)C8O)C7O)C(O)C6O)C(C)(C)C5CCC4(C)C2(C)CC3O)C1O` (stereo not given), the outcome is “inactive [at 4.96 µM]”.

Regarding `Cc1ccc(-c2c(-c3nn(C)c4ncnc(N5CCC(N6CCCCC6)C5)c34)cnn2C)cc1` (stereo not given), the Potency entry was “inactive”.

On to `C[C@H]1[C@H](C)CC[C@]2(C(=O)O)CC[C@]3(C(=O)O)C(=CCC4[C@@]5(C)CC[C@H](O[C@@H]6O[C@@H](C)[C@H](O)[C@@H](O)[C@H]6O)C(C)(C)C5CC[C@]43C)[C@H]12` (stereo not given in full), for which the Potency result was “inactive”.

For the molecule `Cc1cc(-c2ncc(-c3cccnc3)cc2/C=C/c2ccccc2)cnc1-c1cccnc1`, the Potency result was “inactive”.

Turning to `Cc1ccnn1-c1ccc(C(=O)N2CCN(S(=O)(=O)c3ccc(Cl)c(C(F)(F)F)c3)CC2)cc1`, the Potency entry was “inactive”.

With `COc1cc(C2OCC3(O)C(c4ccc(O[C@@H]5O[C@H](CO)[C@@H](O)[C@H](O)[C@H]5O)c(OC)c4)OCC23O)ccc1O` (stereo not given in full), the Potency entry is “inactive”.

Consider `C=C1CC23CC(=O)C4C(CO)(CO)CCCC4(C)C2CCC1C3` (stereo not given), for which the Potency entry is “inactive”.

Regarding `CC(F)(F)CN1CCOc2c(nn(-c3ccccc3Cl)c2-c2ccc(Cl)cc2)C1=O`, the Potency result was “inactive”.

With `C/C=C(\C)C(=O)OC[C@H]1O[C@@H](O[C@H]2[C@@H](O[C@H]3O[C@H](CO)[C@@H](O)[C@H](O)[C@H]3O[C@@H]3O[C@H](CO)[C@@H](O)[C@H](O)[C@H]3O)O[C@H](COC(=O)/C(C)=C/C)[C@@H](O)[C@@H]2O)[C@H](O)[C@@H](O)[C@@H]1O`, the outcome was “inactive [at 9.27 µM]”.

In the case of `NC(=O)c1ccc(F)c2c1C[C@@H](N(C1CCC1)C1CCC1)CO2`, the Potency result is “inactive”.
